The assay can be described thus: A qHTS for Small Molecule Inhibitors of Shiga Toxin (Confirmatory). Also: nearly all actives have a fitted effect of over 75% in size. To be noted: Cell-based Shiga toxin protection reporter assay; series mostly up to 38.3 µM.

Each structure is given as a SMILES string. Records with an inconclusive call do not appear. A call without a number means that no potency is given here. Activity calls are given as the source filed them. Calls follow the shape of the full dose curve.
Potency is read from the fitted curve at half-maximal effect.

With `Cc1cccc(C(=O)Nc2nnc(SCC(=O)NC3CC3)s2)c1`, the Potency is 4.49 µM (active).
In the case of `Cc1noc(C)c1S(=O)(=O)Nc1cccc(CO)c1` it was “inactive”.
Take `Cc1cc(C)n(-c2nc3c(c(=O)[nH]c(=O)n3C)n2Cc2cccc(Br)c2)n1`: the Potency result was “inactive”.
As to `COc1ccc(NC(=O)c2c(Cl)n(C)c3ccccc23)cc1`, the Potency is 11.3 µM (active).
On to `Cc1nonc1OCCCNc1ccc([N+](=O)[O-])cc1Cl`, for which the Potency was 12.6 µM (active).
On to `COc1ccc(-c2cc(-c3ccccc3O)[nH]n2)cc1OC`, for which the Potency was 2.25 µM (active).
Regarding `O=C(O)Cc1ccc2oc(-c3ccccn3)nc2c1`, the Potency was 12.6 µM (active).
As for `CCCCc1ccc(NS(=O)(=O)N(C)C)cc1`, the Potency result is “inactive”.
With `NC(=O)[C@@H]1CCCN1C(=O)c1ccc2nc(Cc3cccc(Cl)c3)oc2c1`, the Potency result is “inactive”.
With `O=C(Nc1ccc(Cl)cc1)C1CCN(C(=O)c2cccs2)CC1`, the Potency result is “inactive”.
`NS(=O)(=O)c1cc(C(=O)NCC2CCCCC2)ccc1Cl`: the Potency result is “inactive”.
Regarding `COc1ccccc1C(=O)CSc1nccn1C`, the Potency is 28.3 µM (active).
In the case of `Cc1ccc2c(N)[nH]nc2n1` it was “inactive”.
With `Cc1ccc(C)n1-c1ccc(NC(=O)c2ccccc2)cc1`, the Potency was 15.9 µM (active).
Consider `O=C(O)C1CCCCC1C(=O)Nc1ccc(-c2ccccc2)cc1` (stereo not drawn), for which the Potency was 10 µM (active).
In the case of `CCC(=O)N1CCN(c2ccccc2NC(=O)c2ccc([N+](=O)[O-])o2)CC1`, the Potency is 4 µM (active).
`Fc1ccccc1N=C1Nc2cccc3cccc1c23`: the Potency result is “inactive”.
To `c1cc2c(cc1Cn1cnnn1)OCO2` belongs “inactive”; to `COc1ccc(N2CCN(Cc3csc(C)c3-c3ccc(C)cc3)CC2)cc1`, “inactive”.
In the case of `CCOC(=O)C1=C(C)NC(=O)NC1c1ccc(OCC(=O)Nc2ccccc2)c(OC)c1` (stereo not drawn) it was “inactive”; in that of `O=C(CCN1C(=O)c2cccc3cccc(c23)C1=O)NC1CCS(=O)(=O)C1` (stereo not drawn), “inactive”.
Regarding `Cc1cc(C)n(-c2nc(SCCN(C)C)c3c4c(sc3n2)COC(C)(C)C4)n1`, the Potency result was “inactive”.
For `COc1ccccc1NC(=O)Nc1cc(F)ccc1F`, the Potency is 20 µM (active).
As for `Cc1cc(C)nc(Sc2ccc3nnnn3n2)n1`, the Potency was 28.3 µM (active).
Turning to `O=C(Nc1nnc(S(=O)(=O)N2CCOCC2)s1)c1cccc(Br)c1`, the Potency was 20 µM (active).
Take `O=C(Nc1ccccc1)c1ccccc1O`: the Potency was 14.2 µM (active).
With `CC(OC(=O)c1ccc2c(=O)n3c(nc2c1)CCC3)C(N)=O` (stereo not drawn), the Potency entry is “inactive”.
Consider `CC1=C(C)C(OCCBr)N(c2cc(O)c(Cl)cc2F)C1=O` (stereo not drawn), for which the Potency entry is “inactive”.
For `CC[N+](CC)(CCO)CCCN1C(=O)C2CC=C(Cl)CC2C1=O` (stereo not drawn), the Potency result was “inactive”.
For `COCCCNC(=O)NC(=O)c1ccccc1`, the Potency result was “inactive”.
`Cc1cccc(Cn2cc(SCC(=O)Nc3nccs3)c3ccccc32)c1`: the Potency was 8.95 µM (active).
As for `CC(=O)c1cccc(NC(=O)c2ccc(NC(=O)CCS(=O)(=O)c3cccs3)cc2)c1`, the Potency entry was “inactive”.
As for `CCN(C1CCCCC1)S(=O)(=O)c1ccc(S(=O)(=O)NCc2ccncc2)cc1`, the Potency result was “inactive”.
For the molecule `O=C(NNC(=O)c1nc(Cl)ccc1Cl)c1ccc(F)cc1`, the Potency entry was “inactive”.
As to `CCC(C)C1C(C#N)=C(N)OC2=C1C(=O)CC(C)(C)C2` (stereo not drawn), the Potency entry was “inactive”.
Regarding `COc1cccc(C(=O)NNC(=O)C2CC(C)=C(C)CC2C(=O)O)c1` (stereo not drawn), the Potency result is “inactive”.
In the case of `CCNc1c(NC(=O)c2cccs2)c(=O)oc2ccccc12`, the Potency result was “inactive”.
For `O=C(/C=C/Nc1ccc(F)cc1F)c1ccco1`, the Potency was 0.225 µM (active).

Source of the values: PubChem BioAssay AID2320 (National Center for Advancing Translational Sciences (NCATS), 2010).
